This is a sample that favours compounds with a hit; in the whole collection about 0.9% have one here.
SRC3 TRFRET art – counter-screen for PPARgamma SRC-3 recruitment agonists: TR-FRET artefact. PPARgamma/SRC-3 format; stronger effect = higher value. TR-FRET ratio at 8 µM. hit rate 0.39% among 99,000. AID 1048
PPARg SRC3 recr – PPARgamma-driven SRC-3 recruitment agonism; AID 731; biochemical PPARgamma/SRC-3 coactivator recruitment assay; hit rate 0.26% among 200,000; activation, % at 8 µM; in the data active means activation above about 23%;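 further: 0% = DMSO and 100% = reference agonist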
Target sequence (P37231 whole entry, looked up): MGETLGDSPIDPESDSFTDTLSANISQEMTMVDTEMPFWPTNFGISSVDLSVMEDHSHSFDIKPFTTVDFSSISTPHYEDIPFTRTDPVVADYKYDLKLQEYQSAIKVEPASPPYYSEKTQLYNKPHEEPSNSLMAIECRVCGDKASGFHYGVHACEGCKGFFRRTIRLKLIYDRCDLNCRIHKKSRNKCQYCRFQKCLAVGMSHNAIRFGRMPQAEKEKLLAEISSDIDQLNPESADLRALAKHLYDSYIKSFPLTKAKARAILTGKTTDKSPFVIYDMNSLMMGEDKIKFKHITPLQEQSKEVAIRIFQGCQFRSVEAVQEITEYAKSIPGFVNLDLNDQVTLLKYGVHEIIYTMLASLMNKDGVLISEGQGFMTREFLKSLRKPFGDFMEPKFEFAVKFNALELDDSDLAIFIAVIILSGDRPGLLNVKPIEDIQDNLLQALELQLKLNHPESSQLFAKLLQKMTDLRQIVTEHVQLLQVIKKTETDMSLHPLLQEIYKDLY
SRC2 TRFRET art – TR-FRET artefact, counter-screen to PPARgamma/SRC-2 agonist assay. stronger effect = higher value. TR-FRET ratio at 8 µM. hit rate 0.4% among 200,000. AID 1049
PPARg SRC1 recr – agonists of human PPARgamma SRC-1 coactivator recruitment. AID 631. hit rate 0.41% among 200,000. activation, % at 8 µM. PPARgamma-SRC-1 coactivator recruitment biochemical assay. P37231; in the data active means activation above about 19%;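 further: 0% = DMSO and 100% = reference agonist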
SRC1 TRFRET art – counter-screen for PPARgamma SRC-1 recruitment agonists: TR-FRET artefact | TR-FRET ratio at 8 µM | hit rate 0.34% among 99,000 | TR-FRET detection artefact counter-screen, emission ratio; stronger effect = higher value; in the data active means TR-FRET ratio above about 2300
PPARg SRC2 recr – promotes SRC-2 coactivator recruitment by human PPARgamma; P37231; PPARgamma LBD-SRC-2 recruitment, biochemical; hit rate 0.34% among 200,000; AID 1032; activation, % at 8 µM; in the data active means activation above about 22%;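 further: 0% = vehicle and 100% = reference agonist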
The depositor's hits bear a star; / = no result given. Unless noted, no stated cut-off is given here; in the data, active means TR-FRET ratio above about 2000; inactive means the rest.

SMILES	SRC3 TRFRET art	PPARg SRC3 recr	SRC2 TRFRET art	PPARg SRC1 recr	SRC1 TRFRET art	PPARg SRC2 recr
CC(C)C(C)NC(=O)CSc1nc2scc(-c3ccco3)c2c(=O)n1-c1ccccc1 (stereo unspecified)	/	10.5	1609	6.4	/	2.0
O=S(=O)(c1ccccc1)c1cnn2c(C(F)(F)F)cc(-c3ccc(F)cc3)nc12	/	5.2	1524	21.3*	/	3.9
O=C(c1cc2sccc2n1Cc1ccccc1)N1CCc2ccccc21	/	6.4	2447*	6.1	/	2.7
Nc1ccc2oc(-c3ccc4nc[nH]c4c3)nc2c1	/	3.3	1494	-4.2	/	0.7
COc1ccc(C2(CNC(=O)/C=C\c3ccco3)CCCC2)cc1OC	/	-5.5	1498	40.8*	/	1.6
COc1ccc2c(-c3ccccc3)cc(SCC(=O)NC(N)=O)nc2c1	4477*	32.6*	1589	-4.0	1656	9.2
CCOc1ccc(N2CSC3=C(C#N)C(c4ccco4)CC(=O)N3C2)cc1 (stereo unspecified)	/	16.6	1814	5.9	/	25.0*
N#CC1=C2SCN(c3ccccc3)CN2C(=O)CC1c1cccs1 (stereo unspecified)	/	18.1	2021*	6.8	/	19.4
O=C(Nc1cccnc1)c1cc(-c2ccc(F)cc2)on1	1821	1.3	1430	-5.7	1836	-4.9
O=C(Cc1cccs1)Nc1ccc(-c2nnc(-c3ccccc3)o2)cc1	/	3.5	1692	20.9*	/	11.4
COc1ccc(CCNC(=O)c2nnn(CC(=O)Nc3cccc(F)c3)c2N)cc1OC	1634	-0.8	1547	5.4	1767	-5.7
COC(=O)CCC(=O)c1oc2ccc(Br)cc2c1N	/	4.6	1390	-0.8	/	23.9*
C=CCn1c(NCc2cc(C)ccc2O)nc2ccccc21	/	3.1	1758	7.8	/	18.7
COc1ccc(CC(=O)NCC(=O)N/N=C(/C)c2ccco2)cc1	1689	1.3	1586	-4.7	2022	1.5
COc1cccc(/C=C/C(=O)OCC(=O)Nc2cccc(S(=O)(=O)N(C)C)c2)c1	1589	-0.4	1307	-7.4	1706	-5.2
O=C(OC1CCCCC1)c1ccc2c(c1)C1C=CCC1C(C(=O)O)N2 (stereo unspecified)	1554	5.4	2020*	3.8	1642	19.2
COc1cccc(/C=c2/s/c(=C(\C#N)C(=O)N3CCOCC3)n(-c3ccccc3)c2=O)c1	/	48.4*	1688	6.0	/	4.1
COc1ccc(NC(=O)COC(=O)c2cccc(S(=O)(=O)N(C)C)c2)cc1	1754	1.5	1513	24.1*	2141	-2.9
Clc1ccc(Cl)c2sc(N3CCCC3)nc12	/	-3.0	1469	2.3	/	-5.9
COc1ccc(-c2c3c([nH]c(=S)c2C#N)CCC3)cc1	/	107.7*	4167*	63.7*	/	85.8*
O=C(CSc1ncnc2c1nnn2Cc1ccccc1F)N1CCN(c2ccccc2)CC1	/	-3.8	2938*	3.0	/	67.4*
COc1cc2[nH]c(=S)nc(NCCc3ccc(C)cc3)c2cc1OC	2231*	16.5	1959	21.2*	2432*	24.5*
O=C(CN1CCOCC1)Nc1ccc(N2CCN(c3ccccc3)CC2)c(F)c1	1565	0.1	1792	-2.7	1969	10.7
Cc1ccsc1CNC1C2CC3CC(C2)CC1C3 (stereo unspecified)	1571	2.4	1485	2.2	1830	4.2
CC(C)C(C)(C#N)NC(=O)CSc1nc2scc(-c3ccco3)c2c(=O)n1-c1ccccc1 (stereo unspecified)	/	4.5	2013*	6.4	/	17.9
SMILES	SRC3 TRFRET art	PPARg SRC3 recr	SRC2 TRFRET art	PPARg SRC1 recr	SRC1 TRFRET art	PPARg SRC2 recr
Cc1nc(N2CCCCC2)c2c(-c3cccs3)csc2n1	1885	10.3	1665	11.1	2176	4.1
CCCC1CCC(C(=O)Nn2c(C)nc3ccccc3c2=O)CC1 (stereo unspecified)	/	2.8	1484	4.9	/	-3.2
CCc1ccc(NC(=S)N2CCCCCCC2)cc1	1647	-3.3	1393	-4.3	1673	-4.8
Cc1cc(C)c2c(c1)NC(c1cc3c(cc1Br)OCO3)C1CC=CC21 (stereo unspecified)	1516	-0.2	1654	44.9*	3042*	5.6
C=CCn1c(=O)c2ccccc2n2c(SCC(=O)c3ccccc3)nnc12	/	27.3*	1556	8.3	/	1.1
CCOC(=O)c1sc(=NC(=O)c2cc(OC)c(OC)c(OC)c2)n(C)c1C	/	337.5*	1659	-0.7	/	-3.5
O=C(C1CCCN(S(=O)(=O)c2ccc(F)cc2)C1)N(Cc1cccs1)C1CC1 (stereo unspecified)	1816	2.0	1524	6.8	2408*	11.8
COc1ccc(CN2CNc3c(c(=O)n(C)c(=O)n3C)C2)cc1	1640	3.0	1715	2.1	1917	0.7
COc1ccc(OC)c(-c2c3cc(O)c(=O)cc-3oc3cc(O)c(O)cc23)c1	1906	10.1	1565	16.7	2166	22.8*
C=CCN(C(=O)CSC1=NC(=O)CN1C(C)=O)c1nc(C)c(-c2ccccc2)s1	1562	-0.5	1679	6.6	1825	11.0
O=C(Nc1cccnc1)c1cc(-c2ccc3c(c2)OCO3)on1	/	18.6	1992*	12.1	/	19.8

Source: PubChem BioAssay
